Measurements taken from PubChem BioAssay.
The source made the active and inactive calls.

Experiments:
[1] = optical density shifts of acrAB sulA E. coli – strain DRC41, OD650, 48 h, E. coli filamentation inducer project, primary screen (AID 1152); settings: higher = more signal, called active from +8 up or from −8 down;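 note: E. coli MC1000 strain DRC41 lacking acrAB efflux pump and sulA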
[2] = probe aLefty1 binding on compound microarray – biochemical, small-molecule microarray, 635/667 nm fluorescence, primary screen (AID 1153); settings: higher = more signal;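 note: score merges spot fluorescence with signal-to-noise ratio from the scanned slide images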
[3] = plasmodial surface anion channel blockers, osmotic lysis – cell-based, P. falciparum Indochina, OD700, 1 h, primary screen (AID 1154); settings: P. falciparum Indochina infected RBC osmotic lysis, higher = more signal, called active from +8 up or from −8 down
[4] = plasmodial surface anion channel blockers, osmotic lysis – cell-based, P. falciparum Indochina, OD700, 2 h, primary screen (AID 1155);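 note: lysis reports solute entry through the parasite surface anion channel PSAC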; settings: P. falciparum Indochina infected erythrocytes, higher = more signal, called active from +8 up or from −8 down
[5] = changes in parasitized red cell lysis, either direction – P. falciparum Indochina, OD700, 3 h, PSAC antagonist project, primary screen (AID 1156); settings: P. falciparum-infected erythrocytes, osmotic lysis, higher = more signal, called active from +8 up or from −8 down
[6] = plasmodial surface anion channel blockers, osmotic lysis – cell-based, P. falciparum Indochina, OD700, 18 h, primary screen (AID 1157); settings: P. falciparum Indochina infected erythrocytes, osmotic lysis OD700, 18 h; higher = more signal, called active from +8 up or from −8 down
[7] = S6 kinase pathway phospho-S6 level changes – cell-based, A549, cytoblot, luminescence, serum-stimulated, primary screen (AID 1158); settings: 5 h, higher = more signal;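 note: serum-stimulated A549 lung adenocarcinoma cells; signal is phosphorylated S6 detected by cytoblot immunostaining with HRP secondary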
[8] = biological target: NADPH oxidase 2 (Homo sapiens) (UniProt P04839); test: compounds shifting NOX2 Amplex Red fluorescence – cell-based, HEK293-NOX2, PMA-stimulated, NOX inhibitor project, primary screen (AID 1159); settings: 45 min, higher = more signal, called active from +8 up or from −8 down; note: test concentration not given here
[9] = biological target: NADPH oxidase 4 (Homo sapiens) (UniProt Q9NPH5); test: compounds shifting NOX4 Amplex Red fluorescence – cell-based, HEK293-NOX4, tetracycline-induced, NOX inhibitor project, primary screen (AID 1160); settings: HEK293-NOX4, Amplex Red H2O2 fluorescence, 45 min; higher = more signal, called active from +8 up or from −8 down
[10] = biological target: NADPH oxidase 5 (Homo sapiens) (UniProt Q96PH1); test: compounds shifting NOX5 Amplex Red fluorescence – cell-based, HEK293-NOX5, NOX inhibitor project, primary screen (AID 1161); settings: HEK293-NOX5, ionomycin, 45 min, higher = more signal
[11] = compound effects on lung adenocarcinoma cell viability – A549, calcein-AM fluorescence, 48 h, basal, profiling panel (AID 1162); settings: higher = more signal; note: test concentration not given here
[12] = compound effects on differentiated 3T3-L1 adipocyte viability – cell-based, 3T3-L1 adipocytes, calcein-AM fluorescence, 48 h, basal, profiling panel (AID 1163); settings: 3T3-L1 adipocytes viability, higher = more signal; note: test concentration not given here
[13] = compound effects on hepatocellular carcinoma cell viability – HepG2, calcein-AM fluorescence, 48 h, basal, profiling panel (AID 1164); settings: higher = more signal; note: test concentration not given here
[14] = compound effects on multiple myeloma cell viability – MM1S, calcein-AM fluorescence, 48 h, basal, profiling panel (AID 1165); settings: higher = more signal;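 note: viability of MM1S multiple myeloma cells under basal unstimulated conditions; test concentration not given here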
[15] = calcein-AM signal in unstimulated myeloma cells – cell-based, calcein-AM fluorescence, 48 h, PK04 Diversity Set, profiling panel (AID 1166); settings: RPMI8226 myeloma viability, higher = more signal;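 note: cells grown under basal conditions without added stimulus; test concentration not given here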
[16] = JC-1 mitochondrial signal, unstimulated HepG2 cells – cell-based, JC-1 fluorescence, 24 h, 100 nL compound, profiling panel (AID 1167); settings: HepG2 mitochondrial potential, higher = more signal; note: test concentration not given here
[17] = JC-1 mitochondrial signal, unstimulated adipocytes – cell-based, JC-1 fluorescence, 3T3-L1 adipocytes, 24 h, 100 nL compound, profiling panel (AID 1168); settings: JC-1 mitochondrial fluorescence, higher = more signal, called active from +8 up or from −8 down; note: test concentration not given here
[18] = JC-1 mitochondrial signal, unstimulated myeloma cells – cell-based, JC-1 fluorescence, RPMI8226, 24 h, 100 nL compound, profiling panel (AID 1169); settings: JC-1 mitochondrial potential fluorescence, higher = more signal; note: test concentration not given here
[19] = JC-1 mitochondrial signal, unstimulated MM1S myeloma – cell-based, JC-1 fluorescence, 24 h, 100 nL compound, profiling panel (AID 1170); settings: MM1S mitochondrial potential, higher = more signal; note: test concentration not given here
[20] = resazurin metabolic signal in A549 cells – cell-based, resazurin fluorescence, 24 h, PK04 Diversity Set, profiling panel (AID 1171); settings: A549 viability, higher = more signal, called active from +8 up or from −8 down; note: test concentration not given here

NADPH oxidase 5 (Homo sapiens), sequence (Q96PH1 whole entry, looked up): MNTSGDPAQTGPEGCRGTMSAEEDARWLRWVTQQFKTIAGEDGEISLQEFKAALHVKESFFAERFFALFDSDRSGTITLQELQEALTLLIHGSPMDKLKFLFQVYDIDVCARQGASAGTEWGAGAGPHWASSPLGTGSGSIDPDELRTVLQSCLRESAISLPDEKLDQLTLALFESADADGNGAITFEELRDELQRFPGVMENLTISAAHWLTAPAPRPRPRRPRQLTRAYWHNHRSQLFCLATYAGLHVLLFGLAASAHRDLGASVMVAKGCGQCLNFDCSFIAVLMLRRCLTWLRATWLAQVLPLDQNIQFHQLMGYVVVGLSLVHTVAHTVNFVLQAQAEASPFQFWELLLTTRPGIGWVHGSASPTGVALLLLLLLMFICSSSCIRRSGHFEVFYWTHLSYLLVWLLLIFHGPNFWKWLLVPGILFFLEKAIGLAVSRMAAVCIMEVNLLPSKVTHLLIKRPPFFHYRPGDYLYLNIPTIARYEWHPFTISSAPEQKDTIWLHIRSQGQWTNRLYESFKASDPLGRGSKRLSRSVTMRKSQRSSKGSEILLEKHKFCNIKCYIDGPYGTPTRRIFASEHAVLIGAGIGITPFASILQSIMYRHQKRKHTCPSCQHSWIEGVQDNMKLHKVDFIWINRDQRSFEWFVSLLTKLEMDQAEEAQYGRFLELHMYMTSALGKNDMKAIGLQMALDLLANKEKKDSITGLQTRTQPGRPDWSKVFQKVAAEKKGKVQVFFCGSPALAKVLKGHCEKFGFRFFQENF
NADPH oxidase 4 (Homo sapiens), sequence (Q9NPH5 whole entry, looked up): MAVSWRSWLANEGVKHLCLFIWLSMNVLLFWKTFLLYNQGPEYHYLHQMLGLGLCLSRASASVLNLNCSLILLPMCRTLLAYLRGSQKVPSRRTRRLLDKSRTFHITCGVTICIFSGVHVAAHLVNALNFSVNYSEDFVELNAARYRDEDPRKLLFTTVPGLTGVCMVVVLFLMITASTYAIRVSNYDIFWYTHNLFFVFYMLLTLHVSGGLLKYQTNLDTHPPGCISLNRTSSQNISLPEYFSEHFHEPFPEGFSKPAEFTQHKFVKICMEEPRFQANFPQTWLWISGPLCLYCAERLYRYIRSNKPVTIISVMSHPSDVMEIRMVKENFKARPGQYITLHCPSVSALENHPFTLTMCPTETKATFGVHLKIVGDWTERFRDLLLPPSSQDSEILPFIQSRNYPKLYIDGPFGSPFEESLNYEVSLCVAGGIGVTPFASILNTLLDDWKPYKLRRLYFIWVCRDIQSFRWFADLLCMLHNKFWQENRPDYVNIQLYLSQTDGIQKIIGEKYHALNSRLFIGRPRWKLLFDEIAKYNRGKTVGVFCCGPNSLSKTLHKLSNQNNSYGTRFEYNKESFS
NADPH oxidase 2 (Homo sapiens), sequence (P04839 whole entry, looked up): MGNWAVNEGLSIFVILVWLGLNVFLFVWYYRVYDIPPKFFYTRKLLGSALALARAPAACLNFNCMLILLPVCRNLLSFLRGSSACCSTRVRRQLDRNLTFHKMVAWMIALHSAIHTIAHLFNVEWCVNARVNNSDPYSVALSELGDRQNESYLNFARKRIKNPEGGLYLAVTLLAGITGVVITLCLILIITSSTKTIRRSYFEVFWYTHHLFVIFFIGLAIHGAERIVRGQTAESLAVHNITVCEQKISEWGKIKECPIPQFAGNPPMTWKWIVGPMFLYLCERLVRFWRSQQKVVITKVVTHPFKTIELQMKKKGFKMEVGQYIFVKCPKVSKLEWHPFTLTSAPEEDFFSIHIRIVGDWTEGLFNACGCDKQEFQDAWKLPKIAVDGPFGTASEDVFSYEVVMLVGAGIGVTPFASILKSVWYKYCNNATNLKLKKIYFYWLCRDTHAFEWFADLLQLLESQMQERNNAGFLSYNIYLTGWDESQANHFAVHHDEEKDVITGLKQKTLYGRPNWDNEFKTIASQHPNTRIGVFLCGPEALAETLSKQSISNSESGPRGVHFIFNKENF

SMILES	z-score [1]	composite z-score [2]	z-score [3]	z-score [4]	z-score [5]	z-score [6]	z-score [7]	z-score [8]	z-score [9]	z-score [10]	z-score [11]	z-score [12]	z-score [13]	z-score [14]	z-score [15]	z-score [16]	z-score [17]	z-score [18]	z-score [19]	z-score [20]
COCCCNC(=O)[C@@]1(C)c2ccccc2C(=O)N(c2ccc(C)cn2)[C@H]1c1ccc(CO)cc1	-0.0018 (inactive)	-0.341	0.833 (inactive)	-0.186 (inactive)	0.0037 (inactive)	-0.211 (inactive)	-0.161	-1.02 (inactive)	-0.261 (inactive)	-1.7	-0.255	-1.13	-0.956	-0.0048	-0.857	-0.587	0.285 (inactive)	0.054	-0.295	0.999 (inactive)
COCCOC(=O)N1C(=O)[C@@]2(c3cc(C#Cc4ccc(OC)cc4)ccc31)[C@H](C(=O)N1CCc3cc(OC)c(OC)cc3C1)[C@H]1C(=O)O[C@H](c3ccccc3)[C@H](c3ccccc3)N1[C@@H]2c1ccc(O)cc1	0.515 (inactive)	1.05	1.74 (inactive)	0.402 (inactive)	0.295 (inactive)	0.285 (inactive)	0.269	0.987 (inactive)	-1.37 (inactive)	0.321	-0.0326	0.376	0.97	0.175	-0.393	-0.177	0.302 (inactive)	-0.185	0.516	0.361 (inactive)
COCCOC(=O)N1C(=O)[C@@]2(c3cc(C#Cc4ccc(OC)cc4)ccc31)[C@H](c1ccc(OCCO)cc1)N1[C@H](c3ccccc3)[C@H](c3ccccc3)OC(=O)[C@H]1[C@@H]2C(N)=O	0.629 (inactive)	0.291	5.54 (inactive)	2.19 (inactive)	0.528 (inactive)	0.924 (inactive)	-0.141	1.49 (inactive)	1.03 (inactive)	1.85	-0.383	0.806	-0.792	-1.14	-2.7	-0.617	1.98 (inactive)	-0.65	-1.11	-0.588 (inactive)
CCCCC(O)C1C=CC2C(=O)N(Cc3ccccc3)C(=O)C2N1n1cnnc1 (stereo not given)	-1.18 (inactive)	0.574	0.706 (inactive)	-1.16 (inactive)	0.662 (inactive)	-1.85 (inactive)	1.99	-3.33 (inactive)	-2.04 (inactive)	-3.3	-1.15	0.845	-0.189	0.179	-0.458	0.135	-0.942 (inactive)	-0.874	-1.26	0.164 (inactive)
